Assay results from the supplement of paper PMC8975748.
Structures can show the parent of a compound that is named as a salt.

These compounds were tested on Saccharomyces cerevisiae BY4741 SeMeCo community (assay: z-score of subpopulation abundance vs DMSO median, subpopulation auxotrophic for LUM; higher = larger share of this subpopulation than in DMSO controls). Details: 10 µM; 24 h; SM minimal medium; subpopulation (auxotrophy): LUM.
Outline: (§1)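 Automated confocal microscopy of paraformaldehyde-fixed cells was used to follow a Saccharomyces cerevisiae BY4741 community carrying four plasmids, each restoring one auxotrophy and encoding a distinct fluorescent protein. The community was pre-grown overnight to OD600 1.0, diluted to 0.3, and added at 70 µl to 384-well plates acoustically predosed with library drugs (10 µM final) for 24 h of growth in minimal SM medium. Single-auxotroph fluorescent strains set thresholds and autofluorescence correction, and each subpopulation's abundance was scored as a z-score against the vehicle-well median.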

| SMILES | z-score of subpopulation abundance |
| --- | --- |
| NC(=O)N1c2ccccc2CC(=O)c2ccccc21 [Oxcarbazepine] | 0.55 |
| CC(=O)OCC1=C(C(=O)O)N2C(=O)[C@@H](NC(=O)CSc3ccncc3)[C@H]2SC1 [Cephapirin Benzathine] | -0.22 |
| COc1ccc(C[C@H](N)C(=O)N[C@H]2[C@@H](O)[C@H](n3cnc4c(N(C)C)ncnc43)O[C@@H]2CO)cc1 [Puromycin 2HCl] | -0.39 |
| OCc1ccccc1O[C@@H]1O[C@H](CO)[C@@H](O)[C@H](O)[C@H]1O [Salicin] | 0.42 |
| O=C(CCCN1CCC(O)(c2ccc(Cl)cc2)CC1)c1ccc(F)cc1 [Haloperidol] | -0.06 |
| CC(=O)OCC(CCn1cnc2cnc(N)nc21)COC(C)=O [Famciclovir] | -0.18 |
| O=C(c1ccccc1)c1ccc2n1CCC2C(=O)O (centres undefined) [Ketorolac] | -0.52 |
| CC[C@H]1OC(=O)[C@H](C)[C@@H](O[C@H]2C[C@@](C)(OC)[C@@H](O)[C@H](C)O2)[C@H](C)[C@@H](O[C@@H]2O[C@H](C)C[C@H](N(C)C)[C@H]2O)[C@](C)(O)C[C@@H](C)[C@@H]2N[C@@H](COCCOC)O[C@H]([C@H]2C)[C@]1(C)O [Dirithromycin] | 0.3 |
| C#CCC(Cc1cnc2nc(N)nc(N)c2n1)c1ccc(C(=O)N[C@@H](CCC(=O)O)C(=O)O)cc1 (some centres undefined) [Pralatrexate] | -1.33 |
| NNc1nncc2ccccc12 [Hydralazine HCl] | -0.97 |
| CCN1CCCC1CNC(=O)c1cc(S(N)(=O)=O)ccc1OC (centres undefined) [Sulpiride] | 0.04 |
| CCCCC(F)(F)[C@@]1(O)CC[C@H]2[C@@H](CC(=O)[C@@H]2CCCCCCC(=O)O)O1 [Lubiprostone] | -0.67 |
| CCCN[C@H]1CCc2nc(N)sc2C1 [Pramipexole] | 0.35 |
| Cc1c(Nc2ncccc2C(=O)O)cccc1C(F)(F)F [Flunixin Meglumin] | -0.14 |
| COc1ccc2[nH]c([S+]([O-])Cc3ncc(C)c(OC)c3C)nc2c1 (centres undefined) [Omeprazole Sodium] | -0.98 |
| C#C[C@]1(OC(C)=O)CC[C@H]2[C@@H]3CCC4=C[C@@H](OC(C)=O)CC[C@@H]4[C@H]3CC[C@@]21C [Ethynodiol diacetate] | -0.12 |

| SMILES | z-score of subpopulation abundance |
| --- | --- |
| Cc1ccccc1C(OCCN(C)C)c1ccccc1 (centres undefined) [Orphenadrine Citrate] | 0.36 |
| CCOc1cc(N)c([N+](=O)[O-])cc1C(=O)NC1CCN(CC2CC=CCC2)CC1 (centres undefined) [Cinitapride Hydrogen Tartrate] | 0.94 |
| Cc1onc(-c2ccccc2)c1-c1ccc(S(N)(=O)=O)cc1 [Valdecoxib] | -0.21 |
| COc1ccc(Cc2cnc(N)nc2N)cc1OC [Diaveridine] | -0.41 |
| CCc1cc(C(N)=S)ccn1 [Ethionamide] | -0.07 |
| O=C(O)c1cc(=O)c2c(OCC(O)COc3cccc4oc(C(=O)O)cc(=O)c34)cccc2o1 [Disodium Cromoglycate] | -0.55 |
| Clc1ccc(C(Cn2ccnc2)OCc2c(Cl)cccc2Cl)c(Cl)c1 (centres undefined) [Isoconazole nitrate] | -0.77 |
| Nc1nc(N)nc(-c2cc(Cl)ccc2Cl)n1 [Irsogladine] | -0.45 |
| NC(=O)c1ncn([C@@H]2O[C@H](CO)[C@@H](O)[C@H]2O)n1 [Ribavirin] | 0.09 |
| CC1(C)S[C@@H]2[C@H](NC(=O)[C@H](N)c3ccccc3)C(=O)N2[C@H]1C(=O)OCOC(=O)[C@@H]1N2C(=O)C[C@H]2S(=O)(=O)C1(C)C [Sultamicillin] | 1.13 |
| CN1C2CCCC1CC(NC(=O)c1nn(C)c3ccccc13)C2 (centres undefined) [Granisetron] | -0.48 |
| CCC[C@@H]1C[C@@H](C(=O)N[C@@H]([C@H]2O[C@H](SC)[C@H](O)[C@@H](O)[C@H]2O)[C@@H](C)O)N(C)C1 [Lincomycin HCl] | -0.87 |
| CCc1c2c(nc3ccc(OC(=O)N4CCC(N5CCCCC5)CC4)cc13)-c1cc3c(c(=O)n1C2)COC(=O)[C@]3(O)CC [Irinotecan HCl Trihydrate] | 0.14 |
| Cc1[nH]c(=O)c(C#N)cc1-c1ccncc1 [Milrinone] | -0.06 |
| C[C@@H](O)[C@H]1C(=O)N2C(C(=O)O)=C(S[C@@H]3CN[C@H](C(=O)Nc4cccc(C(=O)O)c4)C3)[C@H](C)[C@H]12 [Ertapenem sodium] | -0.18 |
| C[C@]1(Cn2ccnn2)[C@H](C(=O)O)N2C(=O)C[C@H]2S1(=O)=O [Tazobactam] | 0.22 |

Each compound was assayed on Saccharomyces cerevisiae BY4741 SeMeCo community (assay: z-score of subpopulation abundance vs DMSO median, subpopulation auxotrophic for HLUM; higher = larger share of this subpopulation than in DMSO controls). Details: 10 µM; 24 h; SM minimal medium; subpopulation (auxotrophy): HLUM.
Outline: as §1

| SMILES | z-score of subpopulation abundance |
| --- | --- |
| NC(=O)N1c2ccccc2CC(=O)c2ccccc21 [Oxcarbazepine] | 0.1 |
| CC(=O)OCC1=C(C(=O)O)N2C(=O)[C@@H](NC(=O)CSc3ccncc3)[C@H]2SC1 [Cephapirin Benzathine] | -0.55 |
| COc1ccc(C[C@H](N)C(=O)N[C@H]2[C@@H](O)[C@H](n3cnc4c(N(C)C)ncnc43)O[C@@H]2CO)cc1 [Puromycin 2HCl] | -0.22 |
| OCc1ccccc1O[C@@H]1O[C@H](CO)[C@@H](O)[C@H](O)[C@H]1O [Salicin] | -0.11 |
| O=C(CCCN1CCC(O)(c2ccc(Cl)cc2)CC1)c1ccc(F)cc1 [Haloperidol] | 0.12 |
| COc1cc(O)c(C(=O)Nc2nc(C(=O)NCCN(C(C)C)C(C)C)cs2)cc1OC [Acotiamide] | 1.15 |
| CC(=O)OCC(CCn1cnc2cnc(N)nc21)COC(C)=O [Famciclovir] | 1.06 |
| O=C(c1ccccc1)c1ccc2n1CCC2C(=O)O (centres undefined) [Ketorolac] | -0.11 |
| CC[C@H]1OC(=O)[C@H](C)[C@@H](O[C@H]2C[C@@](C)(OC)[C@@H](O)[C@H](C)O2)[C@H](C)[C@@H](O[C@@H]2O[C@H](C)C[C@H](N(C)C)[C@H]2O)[C@](C)(O)C[C@@H](C)[C@@H]2N[C@@H](COCCOC)O[C@H]([C@H]2C)[C@]1(C)O [Dirithromycin] | -0.46 |
| C#CCC(Cc1cnc2nc(N)nc(N)c2n1)c1ccc(C(=O)N[C@@H](CCC(=O)O)C(=O)O)cc1 (some centres undefined) [Pralatrexate] | 1.08 |
| NNc1nncc2ccccc12 [Hydralazine HCl] | -0.64 |
| COc1cccc2c1C(=O)c1c(O)c3c(c(O)c1C2=O)CC(O)(C(=O)CO)CC3OC1CC(N)C(O)C(C)O1 (centres undefined) [Doxorubicin (Adriamycin) HCl] | 12.9 |
| CCN1CCCC1CNC(=O)c1cc(S(N)(=O)=O)ccc1OC (centres undefined) [Sulpiride] | 0.02 |
| CCCCC(F)(F)[C@@]1(O)CC[C@H]2[C@@H](CC(=O)[C@@H]2CCCCCCC(=O)O)O1 [Lubiprostone] | -0.37 |
| CCCN[C@H]1CCc2nc(N)sc2C1 [Pramipexole] | 0.18 |
| COc1ccc2[nH]c([S+]([O-])Cc3ncc(C)c(OC)c3C)nc2c1 (centres undefined) [Omeprazole Sodium] | -0.1 |
| CO[C@H]1C[C@@H]2CC[C@@H](C)[C@@](O)(O2)C(=O)C(=O)N2CCCC[C@H]2C(=O)O[C@H]([C@H](C)C[C@@H]2CC[C@@H](OP(C)(C)=O)[C@H](OC)C2)CC(=O)[C@H](C)/C=C(\C)[C@@H](O)[C@@H](OC)C(=O)[C@H](C)C[C@H](C)/C=C/C=C/C=C/1C [Ridaforolimus (Deforolimus, MK-8669)] | 21.4 |
| C#C[C@]1(OC(C)=O)CC[C@H]2[C@@H]3CCC4=C[C@@H](OC(C)=O)CC[C@@H]4[C@H]3CC[C@@]21C [Ethynodiol diacetate] | 0.38 |
| Cc1ccccc1C(OCCN(C)C)c1ccccc1 (centres undefined) [Orphenadrine Citrate] | -0.1 |

| SMILES | z-score of subpopulation abundance |
| --- | --- |
| CCOc1cc(N)c([N+](=O)[O-])cc1C(=O)NC1CCN(CC2CC=CCC2)CC1 (centres undefined) [Cinitapride Hydrogen Tartrate] | 0.5 |
| Cc1onc(-c2ccccc2)c1-c1ccc(S(N)(=O)=O)cc1 [Valdecoxib] | -0.56 |
| COc1ccc(Cc2cnc(N)nc2N)cc1OC [Diaveridine] | 0.06 |
| CC1(C)[C@H](C(=O)O)N2C(=O)C[C@H]2S1(=O)=O [Sulbactam sodium] | 0.51 |
| CCc1cc(C(N)=S)ccn1 [Ethionamide] | -0.72 |
| O=C(O)c1cc(=O)c2c(OCC(O)COc3cccc4oc(C(=O)O)cc(=O)c34)cccc2o1 [Disodium Cromoglycate] | -0.81 |
| Clc1ccc(C(Cn2ccnc2)OCc2c(Cl)cccc2Cl)c(Cl)c1 (centres undefined) [Isoconazole nitrate] | 9.4 |
| CCCCCCCCN=C(N)NC(N)=NCc1ccc(Cl)c(Cl)c1 [Olanexidine Hydrochloride semihydrate] | 213 |
| Nc1nc(N)nc(-c2cc(Cl)ccc2Cl)n1 [Irsogladine] | -0.22 |
| NC(=O)c1ncn([C@@H]2O[C@H](CO)[C@@H](O)[C@H]2O)n1 [Ribavirin] | -0.37 |
| CC1(C)S[C@@H]2[C@H](NC(=O)[C@H](N)c3ccccc3)C(=O)N2[C@H]1C(=O)OCOC(=O)[C@@H]1N2C(=O)C[C@H]2S(=O)(=O)C1(C)C [Sultamicillin] | 0.86 |
| CCC[C@@H]1C[C@@H](C(=O)N[C@@H]([C@H]2O[C@H](SC)[C@H](O)[C@@H](O)[C@H]2O)[C@@H](C)O)N(C)C1 [Lincomycin HCl] | -0.36 |
| CCc1c2c(nc3ccc(OC(=O)N4CCC(N5CCCCC5)CC4)cc13)-c1cc3c(c(=O)n1C2)COC(=O)[C@]3(O)CC [Irinotecan HCl Trihydrate] | 0.04 |
| Cc1[nH]c(=O)c(C#N)cc1-c1ccncc1 [Milrinone] | -1.21 |
| C[C@@H](O)[C@H]1C(=O)N2C(C(=O)O)=C(S[C@@H]3CN[C@H](C(=O)Nc4cccc(C(=O)O)c4)C3)[C@H](C)[C@H]12 [Ertapenem sodium] | -0.21 |
| CN(C)CCc1c[nH]c2ccc(C[C@H]3COC(=O)N3)cc12 [Zolmitriptan] | 0.15 |
| CN1CCOC(c2ccccc2)c2ccccc2C1 (centres undefined) [Nefopam HCl] | -0.19 |
| C[C@]1(Cn2ccnn2)[C@H](C(=O)O)N2C(=O)C[C@H]2S1(=O)=O [Tazobactam] | 0.69 |
